Inconclusive results are not listed. Where a call stands in place of a potency, no number is given. Active and inactive are the calls of the source. Calls come from the whole dose curve; as a rule, active = well fitted cell-killing curve with a large enough effect; inconclusive = small, poorly fitted or top-dose-only effect; inactive = flat fitted curve, though single readings scatter.
Assay: Cell Viability - LYMP2-014 (AID 983);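 note: cells exposed to compound for 24 h at 37 °C; nearly all actives have a fitted effect of over 50% in size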
Settings: LYMP2-014 lymphoblastoid cells, viability qHTS; series mostly up to 92.2 µM
Outline: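 Decrease in intracellular ATP after 24 hr treatment at 37 C, measured by luciferase luminescence, indicated cytotoxicity. Concentration-response data were fitted with the standard Hill equation to give AC50.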

Row | SMILES | Potency
1 | CCOP(=S)(OCC)SCSC(C)(C)C | inactive
2 | CCSC(=O)Cl | inactive
3 | Nc1c(Cl)c(Cl)nc(C(=O)O)c1Cl | inactive
4 | O=[N+]([O-])c1ccc(Cl)c(Cl)c1 | inactive
5 | Cc1ccc2ccccc2c1 | inactive
6 | Nc1ccccc1Cl | inactive
7 | [O-][Br+2]([O-])O | inactive
8 | C=CCOC(=O)c1ccccc1N | inactive
9 | C=CC(N)=O | inactive
10 | CC(C)(c1ccccc1)c1ccc(O)cc1 | inactive
11 | CCN(CC)c1ccccc1 | inactive
12 | S=C=Nc1cccc2ccccc12 | inactive
13 | N#CCCCl | inactive
14 | Cc1ccccc1N | inactive
15 | C=CCOC(C)=O | inactive
16 | CCCC(=O)Cl | inactive
17 | NC(=S)Nc1ccccc1 | inactive
18 | O=C(Cl)/C=C/C(=O)Cl | inactive
19 | O=NN(c1ccccc1)c1ccccc1 | inactive
20 | C1CCC2CCCCC2C1 (stereo not drawn) | inactive

Assay: Cell Viability - LYMP2-016 (AID 984);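 note: cells exposed to compound for 24 hours at 37 °C; nearly all actives have a fitted effect of over 55% in size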
Settings: LYMP2-016 lymphoblastoid cell viability, qHTS; series mostly up to 92.2 µM
Outline: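 Concentration-dependent ATP depletion measured in LYMP2-016 lymphoblastoid cells, 24 h, 37 C; luciferase-based luminescent detection; Hill-equation AC50.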

Row | SMILES | Potency
21 | Brc1ccccc1 | inactive
22 | CCOP(=S)(OCC)SCSC(C)(C)C | inactive
23 | CCSC(=O)Cl | inactive
24 | Cc1cccc([N+](=O)[O-])c1 | inactive
25 | Nc1c(Cl)c(Cl)nc(C(=O)O)c1Cl | inactive
26 | CC(C)(C)OOC(C)(C)C | inactive
27 | C=C(C)C(=O)OCC1CO1 (stereo not drawn) | inactive
28 | Cc1ccc([N+](=O)[O-])cc1C | inactive
29 | O=[N+]([O-])c1ccc(Cl)c(Cl)c1 | inactive
30 | C=CC(=C)C | inactive
31 | Cc1ccc2ccccc2c1 | inactive
32 | Nc1ccccc1Cl | inactive
33 | Clc1ccc2ccccc2c1 | inactive
34 | [O-][Br+2]([O-])O | inactive
35 | Clc1nc(Cl)nc(Nc2ccccc2Cl)n1 | inactive
36 | OCC1CO1 (stereo not drawn) | inactive
37 | C=CCOC(=O)c1ccccc1N | inactive
38 | C=CC(N)=O | inactive
39 | CC(C)(c1ccccc1)c1ccc(O)cc1 | inactive

Row | SMILES | Potency
40 | CCN(CC)c1ccccc1 | inactive
41 | S=C=Nc1cccc2ccccc12 | inactive
42 | N#CCCCl | inactive
43 | O=NN(CCO)CCO | inactive
44 | Cc1ccccc1N | inactive
45 | C=CCOC(C)=O | inactive
46 | CCCC(=O)Cl | inactive
47 | NC(=S)Nc1ccccc1 | inactive
48 | O=C(Cl)/C=C/C(=O)Cl | inactive
49 | C=C(Cl)Cl | inactive
50 | COc1ccc(C=O)cc1OC | inactive
51 | C=CC(=O)OCC | inactive
52 | c1nc[nH]n1 | inactive
53 | c1ccc2c(c1)CCCC2 | inactive
54 | CCCSC(=O)Cl | inactive
55 | Clc1cccc(C(Cl)(Cl)Cl)n1 | inactive
56 | O=NN(c1ccccc1)c1ccccc1 | inactive
57 | C1CCC2CCCCC2C1 (stereo not drawn) | inactive
58 | CC(O)CCl (stereo not drawn) | inactive

From PubChem BioAssay (NCATS)
